# Source: PubChem BioAssay
# Several values for one entry are separate records, joined by “and”; a condition that tells them apart may be missing. Equal values may be shown once. Activity calls are given as the source filed them.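 How the source made its calls, unless noted: active means thallium flux through the channel raised or lowered by more than 3 SD from vehicle-only wells, actives on both sides; inactive means the rest.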
# Tests used:
# [1] = Wnt pathway potentiators raising nuclear beta-catenin – imaging, WNT3A-conditioned medium, mouse C2C12, NPC library, primary screen (AID 1117326; in the data active means nuclear beta-catenin stimulation mostly above about 4.2%, no sharp cut-off; inactive means mostly below about 10%); details: stronger effect = higher value
# [2] = stimulators of insulin release from INS-1E, primary screen, cell-based, 5 mM glucose, NPC library (AID 1117329;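 active means compound raises insulin release from rat beta cells at 5 mM glucose, no numeric limit stated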); details: rat INS-1E insulin secretion, at 10 µM, stronger effect = higher value
# [3] = growth inhibition of GSK3B-pretreated HCT116 cells – cell-based, CellTiter-Glo, 0.2 to 20 µM (AID 1117336;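 active means compounds lowering colon cancer cell viability after pretreatment blocking the GSK3B kinase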); details: HCT116 viability after GSK3B inhibitor, at 20 µM, stronger effect = higher value
# [4] = inhibition of endothelial tube formation, primary screen, imaging, VEGF stimulated, CD31 staining, tube area, NPC library (AID 1117340;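 active means compound that reduces growth-factor-driven endothelial tube area in a mixed cell culture, no cutoff stated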); details: VEGF-stimulated ADSC/ECFC co-culture, at 10 µM, stronger effect = higher value
# [5] = GLP1 release stimulators, primary, NCI-H716, NPC library (AID 1117341;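 active means compound raises GLP1 secretion from the human gut endocrine cells, with no numeric limit stated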); details: NCI-H716 cells, at 10 µM, stronger effect = higher value
# [6] = HCT116 colon cancer cell growth inhibition, primary screen, CellTiter-Glo luminescence, NPC library (AID 1117342;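 active means compounds that lower survival of HCT116 colon cancer cells in the luminescence readout, no numeric limit stated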); details: at 20 µM (top of the series)
# [7] = reduced SW480 viability measured with CellTiter-Glo, NPC library, primary (AID 1117343;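 active means compounds that lower viability of the colon cancer cells in the luminescence readout, with no numeric limit stated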); details: CellTiter-Glo luminescence; at 20 µM (top of the series)
# [8] = NPC library primary testing for decreased DLD-1 cell viability via CellTiter-Glo (AID 1117346;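 active means compounds that lower survival of DLD-1 colon cancer cells in the luminescence readout, no cutoff given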); details: DLD-1 viability, CellTiter-Glo luminescence; at 20 µM (top of the series)
# [9] = molecular target: 6-phosphogluconate dehydrogenase, decarboxylating (Homo sapiens) (UniProt P52209); test: inhibition of human phosphogluconate dehydrogenase – biochemical, recombinant enzyme, NADPH absorbance, primary screen (AID 1159550;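 active means at least 20% inhibition of 6-phosphogluconate dehydrogenase activity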); details: recombinant 6PGD, NADPH absorbance 341 nm; at 10 µM; stronger effect = higher value
# [10] = modulation of C. elegans fzo-1 (AID 1259413; call rule not given here;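 further: fzo-1 mutant C. elegans worms in liquid wells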); details: C. elegans fzo-1 modulator screen, mean read-out; stronger effect = higher value
# [11] = EMT-state selective cytotoxicity in co-culture – imaging, PC-3E GFP, TEM4-18 mCherry, primary screen (AID 1345086;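 active means compounds killing one labelled cell type while sparing the other, by normalised counts and ratio limits, not self-fluorescent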;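 on all read-outs here: cells exposed to compound for 72 h before imaging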;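 on red/green cell ratio (normalised): normalised mesenchymal count divided by normalised epithelial count so high means epithelial killing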); details: PC-3E GFP / TEM4-18 mCherry co-culture, imaging cell counts, at 1 µM; for red/green cell ratio (normalised): actives lie on both sides, counts scaled to control wells, 1 = unselective
# [12] = MELAS cybrid and Rieske KO viability enhancers – cell-based, MELAS cybrids, Rieske KO mouse fibroblasts, CellTiter-Glo, primary screen (AID 1508586;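 active means mean z-score across replicates of 1.96 or higher in either the MELAS or the Rieske mutant cell line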;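 further: z relative to plate mean and SD of compound and empty wells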); details: low glucose
# [13] = molecular target: NAD(+) hydrolase SARM1 (Homo sapiens) (UniProt Q6SZW1); test: blocking NAD cleavage by SARM1 SAM-TIR – cell lysate, NAD-Glo luminescence (AID 1508614;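 active means compound whose remaining NAD level is above about 45 nM, limit read from the data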); details: SAM-TIR HEK293T lysate NADase, at 1 µM, stronger effect = higher value
# [14] = molecular target: Mitogen-activated protein kinase 7 (Homo sapiens) (UniProt Q13164); test: Gal4-ERK5 driven luciferase induction – cell-based, HTS, primary screen (AID 1508626;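 active means luciferase signal above three times the same-plate solvent-only control wells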;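 further: luciferase driven by Gal4-ERK5 fusion binding five Gal4 sites before minimal TATA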); details: HeLa Gal4-ERK5 transactivation, 18 h, at 5 µM, stronger effect = higher value
# F380Y = test: BK channel mutant inhibitors and activators – cell-based, U2OS BacMam, thallium flux, beta subunits, selectivity assay, profiling panel (AID 1259406); details: U2OS BacMam BK variants, at 30 µM;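 further: initial slope of Thallos dye fluorescence rise after thallium is added; log ratio against the mean of 0.3% DMSO vehicle wells on the same plate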
# F380Y/beta1 = test: as above; details: U2OS BacMam BK variants, at 30 µM
# F380Y/beta2Delta = test: as above; details: U2OS BacMam BK variants, at 30 µM
# [15] = growth inhibition, single agents and combos, ICB984, cell-based, cisplatin or BGB combos, synergistic combos for chromothripsis tumors (AID 1671451; call rule not given here;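 further: cells exposed for 96 hours before readout; 0% = vehicle DMSO and 100% = killing by high DMSO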); details: ICB984 medulloblastoma cells, drug combinations, stronger effect = higher value
# [16] = measured here: epithelial PC-3E GFP cell survival
# [17] = measured here: mesenchymal TEM4-18 mCherry cell survival
# [18] = MELAS cybrid survival, CellTiter-Glo 48 h, stronger effect = higher value
# [19] = Rieske KO mouse fibroblast survival, CellTiter-Glo 72 h
# Sequence of Mitogen-activated protein kinase 7 (Homo sapiens) (Q13164 whole entry, looked up, the tested form may be a part): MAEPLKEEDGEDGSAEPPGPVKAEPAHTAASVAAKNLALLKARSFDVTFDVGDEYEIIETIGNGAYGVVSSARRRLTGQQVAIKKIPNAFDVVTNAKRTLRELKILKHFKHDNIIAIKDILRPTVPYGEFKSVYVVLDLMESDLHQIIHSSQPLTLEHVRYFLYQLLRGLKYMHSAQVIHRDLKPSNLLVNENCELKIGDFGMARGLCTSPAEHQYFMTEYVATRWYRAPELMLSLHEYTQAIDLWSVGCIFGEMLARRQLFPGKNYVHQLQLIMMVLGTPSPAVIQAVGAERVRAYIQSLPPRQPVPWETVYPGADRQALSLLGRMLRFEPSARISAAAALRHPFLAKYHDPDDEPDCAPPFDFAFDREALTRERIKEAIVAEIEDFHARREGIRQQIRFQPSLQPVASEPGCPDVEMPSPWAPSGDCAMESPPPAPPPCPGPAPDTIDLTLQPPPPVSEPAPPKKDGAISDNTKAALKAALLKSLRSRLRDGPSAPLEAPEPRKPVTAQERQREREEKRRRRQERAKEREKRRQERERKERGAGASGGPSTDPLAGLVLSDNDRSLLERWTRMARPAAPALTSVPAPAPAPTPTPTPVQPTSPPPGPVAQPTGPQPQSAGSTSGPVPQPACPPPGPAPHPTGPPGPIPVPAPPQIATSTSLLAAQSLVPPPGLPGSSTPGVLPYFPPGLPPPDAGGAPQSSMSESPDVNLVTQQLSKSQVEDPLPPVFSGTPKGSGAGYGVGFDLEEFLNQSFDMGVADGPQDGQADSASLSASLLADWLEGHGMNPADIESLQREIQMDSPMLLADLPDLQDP
# Sequence of NAD(+) hydrolase SARM1 (Homo sapiens) (Q6SZW1 whole entry, looked up, the tested form may be a part): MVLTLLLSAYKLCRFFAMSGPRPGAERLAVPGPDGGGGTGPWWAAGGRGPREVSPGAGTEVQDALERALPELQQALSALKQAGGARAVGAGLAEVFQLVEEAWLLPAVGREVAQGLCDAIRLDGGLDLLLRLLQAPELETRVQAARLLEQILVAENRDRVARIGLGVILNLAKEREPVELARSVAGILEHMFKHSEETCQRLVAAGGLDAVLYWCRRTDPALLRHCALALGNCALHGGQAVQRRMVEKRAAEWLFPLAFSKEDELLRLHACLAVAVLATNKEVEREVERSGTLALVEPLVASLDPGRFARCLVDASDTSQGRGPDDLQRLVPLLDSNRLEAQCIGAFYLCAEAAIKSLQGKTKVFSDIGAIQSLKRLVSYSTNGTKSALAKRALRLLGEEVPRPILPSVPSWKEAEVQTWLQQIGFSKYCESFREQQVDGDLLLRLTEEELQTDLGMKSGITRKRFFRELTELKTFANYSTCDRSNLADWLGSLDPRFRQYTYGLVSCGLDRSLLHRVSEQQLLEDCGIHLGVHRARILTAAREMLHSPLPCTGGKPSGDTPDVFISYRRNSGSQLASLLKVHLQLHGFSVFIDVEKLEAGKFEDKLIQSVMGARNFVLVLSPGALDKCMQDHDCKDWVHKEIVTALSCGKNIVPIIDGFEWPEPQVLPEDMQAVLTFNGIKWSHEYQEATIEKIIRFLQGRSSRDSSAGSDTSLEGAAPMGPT
# Sequence of 6-phosphogluconate dehydrogenase, decarboxylating (Homo sapiens) (P52209 whole entry, looked up): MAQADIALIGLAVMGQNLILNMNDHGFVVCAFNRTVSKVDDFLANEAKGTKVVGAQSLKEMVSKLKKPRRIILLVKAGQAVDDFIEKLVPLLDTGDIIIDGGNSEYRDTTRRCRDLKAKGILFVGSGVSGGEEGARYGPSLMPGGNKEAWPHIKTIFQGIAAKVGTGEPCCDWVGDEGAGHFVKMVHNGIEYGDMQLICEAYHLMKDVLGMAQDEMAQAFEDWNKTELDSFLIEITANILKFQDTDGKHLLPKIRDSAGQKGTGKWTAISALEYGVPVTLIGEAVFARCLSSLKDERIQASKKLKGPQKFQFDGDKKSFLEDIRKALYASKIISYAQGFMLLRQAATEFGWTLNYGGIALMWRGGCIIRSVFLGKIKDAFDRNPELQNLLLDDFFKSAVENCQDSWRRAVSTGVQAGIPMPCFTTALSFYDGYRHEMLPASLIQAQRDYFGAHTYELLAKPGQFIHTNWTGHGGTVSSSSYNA
structure (smiles),measurement,setting,value
CC1=C(CC(=O)O)c2cc(F)ccc2/C1=C\c1ccc(S(C)=O)cc1 (configuration not stated),nuclear beta-catenin stimulation,[1]; at 10 µM,-1.5% (inactive)
same,nuclear beta-catenin stimulation,"[1]; stimulation, at 2 µM",0.2%
same,insulin secretion stimulation,[2],0.2% (inactive)
same,viability decrease,[3],-51.5% (inactive)
same,tube area decrease,[4],15.7% (inactive)
same,GLP1 secretion stimulation,[5],-1.1% (inactive)
same,inhibition of viability,[6],-9.1% (inactive)
same,viability decrease (inhibition),[7],15% (inactive)
same,viability decrease (inhibition),[8],-23.3% (inactive)
same,inhibition,[9],2.79% (inactive)
same,mean signal,[10],230 (inactive)
same,red/green cell ratio (normalised),[11],1.2 (inactive)
same,normalised cell number,[11]; [16],0.35
same,normalised cell number,[11]; [17],0.43
same,z-score,[12]; [18],-0.637 (inactive)
same,z-score,[12]; [19],0.215
same,remaining NAD,[13],10 nM (inactive)
same,luciferase signal,[14],56 AU (inactive)
same,log fold change Tl+ flux,F380Y,0.0356 (inactive)
same,log fold change Tl+ flux,F380Y/beta1,0.0787 (inactive)
same,log fold change Tl+ flux,F380Y/beta2Delta,0.0561 (inactive)
Nc1nc2c(ncn2COCCO)c(=O)[nH]1,nuclear beta-catenin stimulation,[1]; at 10 µM,3% (inactive)
same,nuclear beta-catenin stimulation,"[1]; stimulation, at 2 µM",-1%
same,insulin secretion stimulation,[2],0.5% (inactive)
same,viability decrease,[3],-0.3% (inactive)
same,tube area decrease,[4],8.6% (inactive)
same,GLP1 secretion stimulation,[5],-0.5% (inactive)
same,inhibition of viability,[6],-3.47% (inactive)
same,viability decrease (inhibition),[7],23.2% (inactive)
same,viability decrease (inhibition),[8],-16.2% (inactive)
same,inhibition,[9],18.2% (inactive)
same,mean signal,[10],281 (inactive)
same,red/green cell ratio (normalised),[11],1.25 (inactive)
same,normalised cell number,[11]; [16],1.01
same,normalised cell number,[11]; [17],1.26
same,z-score,[12]; [18],-0.252 (inactive) and -0.378 (inactive) and 0.479
same,z-score,[12]; [19],0.554 and 0.269 and 2.37
same,remaining NAD,[13],10 nM (inactive)
same,luciferase signal,[14],40 AU (inactive)
same,inhibition,"[15]; BGB IC20 combo, at 0.005 µM",14.3% and 0.139%
same,inhibition,"[15]; BGB IC40 combo, at 0.005 µM",-30.6% and -19%
same,inhibition,"[15]; BGB IC40 combo, at 0.05 µM",-33.3% and -34.4%
same,inhibition,[15]; at 0.5 µM,-25.4% (inactive) and -25.1% (inactive)
same,inhibition,"[15]; cisplatin combo, at 0.05 µM",-37% and -39.3%
same,inhibition,"[15]; cisplatin combo, at 0.5 µM",-27.7% and -16.9%
same,inhibition,"[15]; cisplatin combo, at 5 µM",-26.2% and -27.5%
same,inhibition,"[15]; measured here: 5 uM single agent, at 5 µM",-25.9% and 2.01%
same,log fold change Tl+ flux,F380Y,0.00551 (inactive)
same,log fold change Tl+ flux,F380Y/beta1,-0.0568 (inactive)
same,log fold change Tl+ flux,F380Y/beta2Delta,0.0127 (inactive)
CCCN(CCC)C(=O)C(CCC(=O)OCCCN1CCN(CCOC(=O)Cc2c(C)n(C(=O)c3ccc(Cl)cc3)c3ccc(OC)cc23)CC1)NC(=O)c1ccccc1 (configuration not stated),nuclear beta-catenin stimulation,[1]; at 10 µM,51% (active)
same,nuclear beta-catenin stimulation,"[1]; stimulation, at 2 µM",-0.4%
same,insulin secretion stimulation,[2],0.4% (inactive)
same,viability decrease,[3],113% (active)
same,tube area decrease,[4],25.9% (inactive)
same,GLP1 secretion stimulation,[5],3.5% (inactive)
same,inhibition of viability,[6],113% (active)
same,viability decrease (inhibition),[7],120% (active)
same,viability decrease (inhibition),[8],93.3% (active)
CCCCCCCCCCCCCCCC[n+]1ccccc1,nuclear beta-catenin stimulation,[1]; at 10 µM,-2.9% (inactive)
same,nuclear beta-catenin stimulation,"[1]; stimulation, at 2 µM",5.4%
same,insulin secretion stimulation,[2],46% (active)
same,viability decrease,[3],56% (active)
same,tube area decrease,[4],104% (active)
same,GLP1 secretion stimulation,[5],72.8% (active)
same,inhibition of viability,[6],112% (active)
same,viability decrease (inhibition),[7],112% (active)
same,viability decrease (inhibition),[8],60.9% (active)
COc1cc(C(=O)OC(COCCC(C)C)CN2CCOCC2)cc(OC)c1OC (configuration not stated),nuclear beta-catenin stimulation,[1]; at 10 µM,0.4% (inactive)
same,nuclear beta-catenin stimulation,"[1]; stimulation, at 2 µM",2.6%
same,insulin secretion stimulation,[2],1.9% (inactive)
same,viability decrease,[3],-9.2% (inactive)
same,tube area decrease,[4],0.7% (inactive)
same,GLP1 secretion stimulation,[5],13.1% (inactive)
same,inhibition of viability,[6],18.4% (inactive)
same,viability decrease (inhibition),[7],39.2% (inactive)
same,viability decrease (inhibition),[8],2.2% (inactive)
